Measurements reported in PubChem BioAssay (NCI).
The panel holds about 83,000 compounds, 20% with a hit somewhere; the sample as a whole holds those more often.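 Activity criterion: percent growth below 10, measured after cells in 96-well plates were exposed to a single compound concentration for 48 hours.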 Unmarked numbers belong to inactive results. The source made the active and inactive calls.

Assays:
Assay in all cases: NCI-60 one-dose screen, 48 h (100 = growth as untreated, 0 = no growth, -100 = all killed)
RPMI-8226 leukemia = conditions: 10 µM unless noted
OVCAR-8 ovarian = conditions: 10 µM unless noted
OVCAR-5 ovarian = conditions: 10 µM unless noted
OVCAR-4 ovarian = conditions: 10 µM unless noted
IGROV1 ovarian = conditions: 10 µM unless noted
OVCAR-3 ovarian = conditions: 10 µM unless noted
HS 578T breast = conditions: 10 µM unless noted
NCI/ADR-RES ovarian = conditions: 10 µM unless noted
T-47D breast = conditions: 10 µM unless noted
BT-549 breast = conditions: 10 µM unless noted
MDA-MB-435 melanoma = conditions: 10 µM unless noted
SW-620 colon = conditions: 10 µM unless noted
MCF7 breast = conditions: 10 µM
HCT-116 colon = conditions: 10 µM unless noted
HCC-2998 colon = conditions: 10 µM unless noted
KM12 colon = conditions: 10 µM unless noted

Structure (SMILES)	growth (RPMI-8226 leukemia)	growth (OVCAR-8 ovarian)	growth (OVCAR-5 ovarian)	growth (OVCAR-4 ovarian)	growth (IGROV1 ovarian)	growth (OVCAR-3 ovarian)	growth (HS 578T breast)	growth (NCI/ADR-RES ovarian)	growth (T-47D breast)	growth (BT-549 breast)	growth (MDA-MB-435 melanoma)	growth (SW-620 colon)	growth (MCF7 breast)	growth (HCT-116 colon)	growth (HCC-2998 colon)	growth (KM12 colon)
CCCCC1COc2cccc3c2N1C=C/C3=C\C(=O)N(C)c1ccccc1 (stereo unspecified)	7.39% (active)	52.9%	83.9%	50.7%	56.1%	49.2%	78.4%	86.4%	41.6%	50.8%	69%	73.4%	66.7%	36.1%	71.1%	65.2%
COc1cc(/C=C2\CN(S(=O)(=O)c3ccccc3)C/C(=C\c3cc(CN4CCCC4)c(O)c(OC)c3)C2=O)cc(CN2CCCC2)c1O	-13.3% (active)	19.2%	-9.14% (active)	34.8%	-27.6% (active)	11.1%	33.6%	92.7%	32.3%	33.5%	-37.1% (active)	4.93% (active)	5.38% (active)	-81.1% (active)	-87.9% (active)	-56.3% (active)
CCN1C(=O)N(c2ccccc2)C2Nn3c(s/c(=C4\C(=O)N(C(C)C)c5ccccc54)c3=O)=NC21 (stereo unspecified)	97.7%	103%	102%	105%	99.6%	117%	99.7%		102%	107%	99.7%	98.7%	98.8%	105%	112%	105%
COc1cc(/C=C2\CN(C)C/C(=C\c3cc(CN4CCOCC4)c(O)c(OC)c3)C2=O)cc(CN2CCOCC2)c1O	47.7%	20.1%	88.7%	58.9%	57.8%	22.2%	83.1%	94.7%	84.5%	94%	29.2%	48%	19.5%	21.1%	91%	37.4%
Cn1c(/C=C(\C#N)c2cccc(C(F)(F)F)c2)nc2c(N3CCOCC3)nc(Cl)nc21	-23.4% (active)	7.88% (active)	-53.7% (active)	-56.4% (active)	-27.7% (active)	-85% (active)	-12% (active)	20.1%	-36.6% (active)	-13.1% (active)	-91.5% (active)	-68.8% (active)	-54.1% (active)	-85.5% (active)	14%	19.1%
Nc1nc(-c2cnccn2)nn1-c1nc2ccccc2s1	82%	99.9%	104%	97.7%	100%	108%	99.3%	101%	96.9%	104%	103%	105%	83.8%	93%	101%	101%
CC(=O)c1ccc(Nc2nc(NCCO)nc(Nc3ccc(Cl)cc3)n2)cc1	89.5%	93.4%	96.1%	95.7%	98.7%	95.5%	87.2%	91.9%	79.9%	97.3%	59.4%	94.5%	69.1%	98.4%	105%	90.8%
COC(=O)c1c2c(c(C)[n+]([O-])c1C)C(=O)C(NCc1ccc(Br)cc1)=CC2=O	47.6%	4.52% (active)	69.1%	-27% (active)	5.51% (active)	-21.5% (active)	82.4%	-3.23% (active)	20.5%	62.3%	-77.4% (active)	5.24% (active)	-20.1% (active)	1.37% (active)	14.4%	15.2%
CC(=O)c1ccc(NC(=O)Nc2ccc(S(=O)(=O)Nc3ccc(Cl)nn3)cc2)cc1	108%	98.7%	95.3%	110%	99.5%	108%	98.4%	103%	101%	107%	107%	104%	99.1%	105%	107%	103%
CC1=NCC2NC(=O)NC(C)=C12 (stereo unspecified)	100%	105%	97.4%	106%	97%	105%	93.6%	106%	113%	96.4%	98.4%	99.9%	111%	101%	113%	104%
Clc1ccc(Oc2ccc(Nc3ncnc4onc(-c5ccccc5)c34)cc2)c(Cl)c1	90.8%	97.7%	101%	81.5%	94.5%	109%	99.5%		83.5%	90.2%	103%	99.5%	80.6%	85.4%	103%	103%
Fc1cccc(COc2ccc(Nc3ncnc4onc(-c5ccccc5)c34)cc2)c1	12.5%	29.2%	9.86% (active)	43.3%	24.5%	0.458% (active)	-16.7% (active)		45.4%	12.8%	-54.7% (active)	19.8%	14%	8.15% (active)	9.52% (active)	9.57% (active)
Cc1ccc(NC2=CC(=O)C(=O)c3ccccc32)c(C)c1	56.7%	27.9%	80.3%	48.1%	35.6%	-15.6% (active)	79.5%	15.6%	22.9%		-77% (active)	34.9%		-6.25% (active)	29.1%	46.4%
C=CCN1C(=O)/C(=c2\sc3n(c2=O)NC2C(N=3)N(CC)C(=O)N2CC)c2ccccc21 (stereo unspecified)	66.1%	48.2%	44.2%	39.2%	34.2%	22.5%	29.4%	18.7%	54.4%	48.6%	-7.64% (active)	34.3%	34.3%	14.8%	38%	24.5%
COc1ccc(/C=C2/SC(=O)N(CC(=O)N3CCN(c4cc5c(cc4F)c(=O)c(C(=O)O)cn5C4CC4)CC3)C2=O)cc1	119%	93.9%	103%	107%	96%	115%	99.9%	99.4%	104%	96.1%	102%	98.2%	96%	100%	105%	105%
COc1ccc2c(c1)C=C1CSCC3=Cc4cc(OC)ccc4OC13O2	19.5%	25.4%	41.1%	47.8%	31.6%	-6.42% (active)	-0.917% (active)		48.4%	30.8%	-40% (active)	33.2%	19.7%	9.24% (active)	9.67% (active)	16.6%
CN1C(=O)N(C)C2Nn3c(s/c(=C\c4ccc(Cl)cc4Cl)c3=O)=NC21 (stereo unspecified)	80.2%	69.3%	63.5%	67.6%	60.5%	30.7%	66.9%	35.6%	69.7%	93.9%	8.74% (active)	63.1%	45.4%		86.5%	28.7%
O=c1c(-c2nc3ccccc3[nH]2)cc2ccccc2n1Cc1cn(Cc2ccccc2Cl)nn1	12.4%	50.4%	78.2%	-22% (active)	27.9%	19.8%	19.2%	40.6%	66.4%	13.3%	15.1%	37.5%	26.2%	18.2%	78.3%	45.5%
COc1cc2nc(NC3CCC3)nc(NC3CCN(C(C)C)CC3)c2cc1OC	-7.43% (active)	58.2%	97.2%	62.5%	75.1%	85.7%	66.2%	96.9%	-7.17% (active)	72.5%	-48% (active)	38.7%	29.5%		22.7%	62.9%
